Results filed as inconclusive are left out. Active and inactive are the calls of the source. Unless noted, calls come from the whole dose curve; as a rule, active = well fitted curve in the direction sought with a large enough effect; inconclusive = small, poorly fitted or top-dose-only effect, or another doubt; inactive = no such curve, though single readings can be large; an effect the other way counts as inactive or inconclusive.
Tests used:
[1] = P-glycoprotein substrates identified in KB-3-1 adenocarcinoma cell line, qHTS therapeutic library screen (AID 1346986); note: nearly all actives have a fitted effect of over 60% in size;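 note: potency is the fitted concentration of half-maximal effect; potency is for cytotoxicity meaning loss of cell viability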
Outline: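 72 h cell-killing screen, 500 cells/well, CellTiter-Glo luminescence. Paired lines KB-3-1/KB-8-5-11; P-gp dependence checked by tariquidar co-treatment and HEK-293 MDR-19 versus empty-vector cells.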

[2] = Primary qHTS for inhibitors of nuclear receptor binding SET domain protein 2 (NSD2) in an isogenic RCH-ACV NSD2 p.E1099K mutant (9B) (AID 1645876); note: nearly all actives have a fitted effect of over 70% in size; note: potency is the fitted concentration of half-maximal effect
[3] = Primary qHTS for inhibitors of nuclear receptor binding SET domain protein 2 (NSD2) in an RCH-ACV wild type WT cells (2C) (AID 1645877); note: nearly all actives have a fitted effect of over 70% in size; note: potency is the fitted concentration of half-maximal effect
[4] = biological target: Glutathione peroxidase 1 (Homo sapiens) (UniProt P07203); assay: Primary qHTS Assay for Inhibitors of Recombinant Selenoprotein Glutathione Peroxidase 1 (GPX1) (AID 1845191); note: nearly all actives have a fitted effect of over 65% in size
Chain of Glutathione peroxidase 1 (Homo sapiens) (P07203 whole entry, looked up): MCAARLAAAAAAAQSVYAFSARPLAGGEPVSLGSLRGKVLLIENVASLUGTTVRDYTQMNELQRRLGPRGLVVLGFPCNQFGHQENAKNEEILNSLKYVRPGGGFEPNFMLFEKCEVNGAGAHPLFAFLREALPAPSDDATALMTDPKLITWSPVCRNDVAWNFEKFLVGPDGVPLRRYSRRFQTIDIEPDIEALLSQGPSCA
Outline: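 GPX1 10 nM, GR 100 nM, GSH 1 mM, NADPH 0.5 mM, CHP 0.5 mM (final). 30-min cpd preincubation, RT. Ex340/Em450 read t=0, t=15 min.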

[5] = biological target: Phospholipid hydroperoxide glutathione peroxidase GPX4 (Homo sapiens) (UniProt P36969); assay: Primary qHTS Assay for Inhibitors of Recombinant Selenoprotein Glutathione Peroxidase 4 (GPX4) (AID 1845192); conditions: outcome: dose series up to 50 µM unless noted; note: nearly all actives have a fitted effect of over 65% in size
Chain of Phospholipid hydroperoxide glutathione peroxidase GPX4 (Homo sapiens) (P36969 whole entry, looked up): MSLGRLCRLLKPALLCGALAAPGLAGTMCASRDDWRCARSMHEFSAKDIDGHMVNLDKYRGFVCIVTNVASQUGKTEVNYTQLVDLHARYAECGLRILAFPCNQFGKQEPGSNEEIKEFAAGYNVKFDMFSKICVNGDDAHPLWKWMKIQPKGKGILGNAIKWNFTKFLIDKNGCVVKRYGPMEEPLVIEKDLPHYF
Outline: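 qHTS, GR-coupled: GPX4 200 nM + cpd 30 min RT → GSH 1 mM, NADPH 0.5 mM, GR 100 nM → CHP 0.5 mM start; fluor 340/450 at t0 and t15 min; no-enzyme wells as control.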

[6] = qHTS drug screen for cell cycle checkpoint inhibitors in PARPi-resistant BRCA-mutant ovarian cancer cell lines. (AID 1963452; calls by dose curve); conditions: PEO1/OlaR viability, CellTiter-Glo luminescence, 96 h, stronger effect = lower value
Outline: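 PEO1, PEO4 and PEO1/OlaR ovarian cancer cells, 600 per well, exposed 96 h at 37C to a dilution series. Viability read by CellTiter-Glo luminescence, normalized to DMSO and empty wells; activity summarized as Z-AUC.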

[7] = biological target: Catechol O-methyltransferase (Homo sapiens) (UniProt P21964); assay: Confirmatory Screen for Target Class Profiling of Small Molecule Inhibitors of Methyltransferases (AID 1745852); conditions: MTase-Glo luminescence, SAH detection, recombinant enzyme; measured here: COMT max response; stronger effect = lower value
Chain of Catechol O-methyltransferase (Homo sapiens) (P21964 whole entry, looked up): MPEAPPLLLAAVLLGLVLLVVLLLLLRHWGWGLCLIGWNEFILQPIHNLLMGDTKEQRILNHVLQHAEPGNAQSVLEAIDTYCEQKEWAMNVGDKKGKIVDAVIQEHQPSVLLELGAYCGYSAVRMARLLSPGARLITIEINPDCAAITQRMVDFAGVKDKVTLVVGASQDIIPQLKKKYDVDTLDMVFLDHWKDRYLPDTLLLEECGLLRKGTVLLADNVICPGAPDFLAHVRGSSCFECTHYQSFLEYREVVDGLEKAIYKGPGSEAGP

[8] = biological target: Guanidinoacetate N-methyltransferase (Homo sapiens) (UniProt Q14353); assay: as above; conditions: activity change, negative = inhibition: at 57.3 µM (top of the series) unless noted
[9] = biological target: Nicotinamide N-methyltransferase (Homo sapiens) (UniProt P40261); assay: as above; conditions: MTase-Glo luminescence, SAH detection, recombinant enzyme; measured here: NNMT max response; stronger effect = lower value
[10] = biological target: Phenylethanolamine N-methyltransferase (Homo sapiens) (UniProt P11086); assay: as above; conditions: MTase-Glo luminescence, SAH detection, recombinant enzyme; measured here: PNMT max response; stronger effect = lower value
Chain of Phenylethanolamine N-methyltransferase (Homo sapiens) (P11086 whole entry, looked up): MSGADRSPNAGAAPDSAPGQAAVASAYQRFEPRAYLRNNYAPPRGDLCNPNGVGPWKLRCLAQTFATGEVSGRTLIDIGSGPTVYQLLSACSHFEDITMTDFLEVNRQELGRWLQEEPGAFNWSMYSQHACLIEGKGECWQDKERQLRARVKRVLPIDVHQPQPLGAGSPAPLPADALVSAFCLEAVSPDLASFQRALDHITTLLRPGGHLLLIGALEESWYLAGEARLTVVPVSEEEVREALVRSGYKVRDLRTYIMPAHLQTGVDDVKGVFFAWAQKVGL

[11] = biological target: Lysosomal acid glucosylceramidase (Homo sapiens) (UniProt P04062); assay: Glucocerebrosidase-p2 (AID 348; in the data active = potency below about 10 µM; note: potency is the fitted concentration of half-maximal effect); conditions: purified GBA, blue fluorogenic substrate, 40 min
Chain of Lysosomal acid glucosylceramidase (Homo sapiens) (P04062 whole entry, looked up): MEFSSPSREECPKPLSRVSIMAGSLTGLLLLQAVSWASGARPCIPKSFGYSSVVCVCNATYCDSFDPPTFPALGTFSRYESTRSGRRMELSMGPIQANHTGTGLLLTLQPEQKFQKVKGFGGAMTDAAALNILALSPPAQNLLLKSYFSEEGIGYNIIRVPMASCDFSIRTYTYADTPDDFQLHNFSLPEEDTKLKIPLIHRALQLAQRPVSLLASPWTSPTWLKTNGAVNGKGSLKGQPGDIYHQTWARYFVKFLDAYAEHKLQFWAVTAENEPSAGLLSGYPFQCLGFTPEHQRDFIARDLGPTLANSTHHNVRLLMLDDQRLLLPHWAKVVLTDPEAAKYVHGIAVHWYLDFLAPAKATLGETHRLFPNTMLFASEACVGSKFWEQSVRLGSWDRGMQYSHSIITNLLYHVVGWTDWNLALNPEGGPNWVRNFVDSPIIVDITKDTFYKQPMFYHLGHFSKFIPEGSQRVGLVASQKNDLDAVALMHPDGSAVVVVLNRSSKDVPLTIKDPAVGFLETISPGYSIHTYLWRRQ
Outline: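 Normal human glucocerebrosidase (0.2 nM) with blue fluorogenic substrate (80 uM final) in citrate/phosphate pH 5.9 with 10mM sodium taurocholate, 0.01% tween-20; 40 min RT, NaOH/glycine stop; fluorescence Ex 365/Em 440; AC50 from a titration from 0.6 nM upwards.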

[12] = biological target: Cytochrome P450 1A2 (Homo sapiens) (UniProt P05177); assay: p450-cyp1a2 (AID 410; calls by dose curve; note: potency is the fitted concentration of half-maximal effect)
Chain of Cytochrome P450 1A2 (Homo sapiens) (P05177 whole entry, looked up): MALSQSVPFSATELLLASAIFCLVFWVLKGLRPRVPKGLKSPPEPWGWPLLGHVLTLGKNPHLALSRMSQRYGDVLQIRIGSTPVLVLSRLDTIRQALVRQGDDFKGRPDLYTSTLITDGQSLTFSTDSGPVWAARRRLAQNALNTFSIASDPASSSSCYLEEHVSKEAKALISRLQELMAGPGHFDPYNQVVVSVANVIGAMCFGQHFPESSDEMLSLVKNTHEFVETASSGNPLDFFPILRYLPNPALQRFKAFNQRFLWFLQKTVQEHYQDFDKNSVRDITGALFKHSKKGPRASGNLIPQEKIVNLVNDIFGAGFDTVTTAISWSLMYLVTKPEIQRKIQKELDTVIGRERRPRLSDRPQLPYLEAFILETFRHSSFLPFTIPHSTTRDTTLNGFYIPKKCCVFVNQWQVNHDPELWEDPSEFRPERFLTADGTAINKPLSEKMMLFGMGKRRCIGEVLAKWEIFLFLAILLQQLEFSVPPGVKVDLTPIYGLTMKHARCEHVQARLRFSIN
Outline: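 O-Demethylation of luciferin 6' methyl ether by human CYP1A2 is monitored as luciferase luminescence. Substrate sits at Km (100uM); enzyme is 20nM. Values are scaled to 57 uM furafylline as maximal inhibition.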

[13] = NFAT Signaling Pathway (AID 444; active = well fitted curve in either direction with a large enough effect, not every such curve was filed as active;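 note: carbachol stimulus at about its EC50 of 1 µM final; % is set by controls: 0 for no effect and ±100 for the full control effect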); conditions: Jurkat NFAT-bla M1, carbachol, beta-lactamase ratio, 5 h; at 7.69 µM (top of the series)
Outline: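 Jurkat cells carrying an NFAT-driven β-lactamase reporter and co-transfected muscarinic M1 receptor were treated with compound plus carbachol (1 uM final, an EC50 level) for 5 h at 37 °C. CCF4 loading followed for 1 h at RT; 460/530 nm ratio gave %activity.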

[14] = Stat Signaling Pathway (AID 446; active = well fitted curve in either direction with a large enough effect, not every such curve was filed as active;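 note: ME-180 cervical cancer cells given 40 pM IL-6 alongside compound; SIE-controlled beta-lactamase reporter measured as 460/530 nm FRET emission ratio; % is set by controls: 0 for no effect and ±100 for the full control effect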); conditions: ME-180 (cervical carcinoma) SIE beta-lactamase reporter, IL-6 stimulated, 5 h; at 7.69 µM (top of the series)
Outline: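 Emission at 460 and 530 nm (excitation 405 nm) reports SIE-controlled beta-lactamase in ME-180 cells. Cells received compound with 40 pM IL-6 for 5 hrs at 37 C; data scaled between 300 pM IL-6 and 125 nM JAK-inhibitor controls.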

[15] = biological target: Glucocorticoid receptor (Homo sapiens) (UniProt P04150); assay: GR-GFP Redistribution (AID 450;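 active = compounds whose dose series gives a full or clear partial fitted curve of increased nuclear translocation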; note: potency is the fitted concentration of half-maximal effect); conditions: U2OS GR-GFP nuclear translocation, laser cytometry, 2 h
Chain of Glucocorticoid receptor (Homo sapiens) (P04150 whole entry, looked up, the tested form may be a part): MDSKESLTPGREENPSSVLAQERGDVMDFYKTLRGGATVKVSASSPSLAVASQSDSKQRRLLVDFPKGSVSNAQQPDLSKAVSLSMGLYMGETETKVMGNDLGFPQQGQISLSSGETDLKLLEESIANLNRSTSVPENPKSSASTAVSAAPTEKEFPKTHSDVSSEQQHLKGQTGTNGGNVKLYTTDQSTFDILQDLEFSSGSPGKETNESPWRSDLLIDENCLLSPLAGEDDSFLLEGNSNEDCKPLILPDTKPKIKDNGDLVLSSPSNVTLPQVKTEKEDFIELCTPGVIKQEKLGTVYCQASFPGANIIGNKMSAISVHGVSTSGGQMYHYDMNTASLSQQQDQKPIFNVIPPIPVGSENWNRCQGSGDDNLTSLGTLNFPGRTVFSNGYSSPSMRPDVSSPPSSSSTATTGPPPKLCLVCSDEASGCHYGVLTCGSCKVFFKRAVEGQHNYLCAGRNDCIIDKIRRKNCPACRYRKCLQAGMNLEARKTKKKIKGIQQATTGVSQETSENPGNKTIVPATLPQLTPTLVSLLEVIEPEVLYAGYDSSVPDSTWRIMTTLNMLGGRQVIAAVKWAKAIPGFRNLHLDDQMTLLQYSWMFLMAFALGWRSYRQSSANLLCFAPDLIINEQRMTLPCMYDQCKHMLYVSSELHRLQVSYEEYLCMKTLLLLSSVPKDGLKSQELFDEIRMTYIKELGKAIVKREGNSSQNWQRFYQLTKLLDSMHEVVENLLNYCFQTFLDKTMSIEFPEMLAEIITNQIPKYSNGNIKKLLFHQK

[16] = biological target: Glucocorticoid receptor (Homo sapiens) (UniProt P04150); assay: GR-EFC Redistribution (AID 451; calls by dose curve; note: potency is the fitted concentration of half-maximal effect); conditions: CHO-K1 GR-EFC translocation, beta-gal luminescence, 2 h
Outline: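 CHO-K1 cells stably expressing nuclear-localized β-gal enzyme acceptor and GR fused C-terminally to the enzyme donor fragment; ligand-driven nuclear translocation restores β-gal by complementation. Compounds titrated up to 46 uM final, 2 h at 37 °C; luminescence read.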

[17] = biological target: Mitogen-activated protein kinase 10 (Mus musculus) (UniProt Q61831); assay: JNK3 AlphaScreen Assay (AID 530; active = well fitted curve in either direction with a large enough effect, not every such curve was filed as active;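 note: kinase came from lysate of stimulated human HepG2 cells; signal reports phosphorylation of biotinylated GST-cJun 1-79 at Ser73 with 10 µM ATP; % is set by controls: 0 for no effect and ±100 for the full control effect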)
Outline: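 Phosphorylation of biotinylated GST-cJun(1-79) at Ser73 is measured by AlphaScreen proximity luminescence. Enzyme is JNK3 in HepG2 lysates activated with interleukin-1beta and tumor necrosis factor alpha; ATP is 10 uM final.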

[18] = biological target: Cytochrome P450 3A4 (Homo sapiens) (UniProt P08684); assay: qHTS Assay for Inhibitors and Substrates of Cytochrome P450 3A4 (AID 884); note: % is set by controls: 0 for no effect and ±100 for the full control effect; nearly all actives have a fitted effect of over 50% in size
Outline: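 Luminescent readout of luciferin produced by CYP3A4 (20 nM) dealkylation of Luciferin-PPXE, 25 uM (its KM). NADPH-driven reaction ran 60 min at RT after 10 min compound preincubation; data scaled to 57 uM ketoconazole as 100% inhibition.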

[19] = biological target: Cytochrome P450 2D6 (Homo sapiens) (UniProt P10635); assay: qHTS Assay for Inhibitors and Substrates of Cytochrome P450 2D6 (AID 891); note: potency is the fitted concentration of half-maximal effect; nearly all actives have a fitted effect of over 60% in size
Chain of Cytochrome P450 2D6 (Homo sapiens) (P10635 whole entry, looked up): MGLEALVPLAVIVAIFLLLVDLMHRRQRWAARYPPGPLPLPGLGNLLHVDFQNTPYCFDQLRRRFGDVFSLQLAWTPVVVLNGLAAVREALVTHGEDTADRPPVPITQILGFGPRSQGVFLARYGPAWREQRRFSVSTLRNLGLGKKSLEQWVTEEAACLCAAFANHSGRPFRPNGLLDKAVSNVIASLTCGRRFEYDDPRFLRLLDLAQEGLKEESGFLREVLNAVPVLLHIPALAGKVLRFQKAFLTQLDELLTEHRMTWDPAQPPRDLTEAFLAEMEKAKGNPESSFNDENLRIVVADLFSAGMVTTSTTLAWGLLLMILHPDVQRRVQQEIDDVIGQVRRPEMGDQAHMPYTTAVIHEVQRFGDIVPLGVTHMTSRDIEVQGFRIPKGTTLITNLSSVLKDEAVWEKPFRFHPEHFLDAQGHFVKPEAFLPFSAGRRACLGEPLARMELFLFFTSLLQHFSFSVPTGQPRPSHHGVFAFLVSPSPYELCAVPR
Outline: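 Luminescent read-out of luciferin formed by 5 nM human CYP2D6 demethylating 30 uM Luciferin-ME EGE (Km level) over 60 min at room temperature after NADPH regeneration addition. Data normalized to full inhibition by 1.43 uM quinidine.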

[20] = biological target: Cytochrome P450 2C19 (Homo sapiens) (UniProt P33261); assay: qHTS Assay for Inhibitors and Substrates of Cytochrome P450 2C19 (AID 899); note: potency is the fitted concentration of half-maximal effect; nearly all actives have a fitted effect of over 60% in size
Chain of Cytochrome P450 2C19 (Homo sapiens) (P33261 whole entry, looked up): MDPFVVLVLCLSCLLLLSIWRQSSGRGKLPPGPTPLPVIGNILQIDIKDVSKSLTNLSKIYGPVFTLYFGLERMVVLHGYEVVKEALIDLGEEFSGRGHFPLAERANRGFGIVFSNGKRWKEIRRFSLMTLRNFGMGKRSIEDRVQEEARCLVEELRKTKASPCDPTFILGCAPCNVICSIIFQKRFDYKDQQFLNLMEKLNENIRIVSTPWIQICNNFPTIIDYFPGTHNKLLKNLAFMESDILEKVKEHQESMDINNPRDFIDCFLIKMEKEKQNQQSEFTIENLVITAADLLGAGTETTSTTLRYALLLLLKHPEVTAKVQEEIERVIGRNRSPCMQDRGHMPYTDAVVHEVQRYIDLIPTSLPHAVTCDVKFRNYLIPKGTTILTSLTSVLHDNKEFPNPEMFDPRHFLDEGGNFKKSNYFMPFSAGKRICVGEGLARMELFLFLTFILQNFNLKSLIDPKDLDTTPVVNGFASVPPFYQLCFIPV
Outline: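 NADPH-dependent conversion of Luciferin-H EGE (10uM, at KM) by 5nM enzyme in 50mM KPO4, 60 min at 37C following 10 min compound preincubation. Stopped with luciferin detection buffer; luminescence read after 20 min.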

[21] = Confirmation and Secondary Assay for Modulators of Hemoglobin Beta Chain Splicing at IVS2 654 locus (AID 910);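 note: per-well total GFP intensity by laser scanning cytometry after 2-day treatment; % of control where 0% means no effect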
Outline: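 HeLa cells stably carrying EGFP interrupted by mutant beta-globin IVS2-654 intron (CMV-driven) were treated with compound for 2 days at 37C; corrected splicing was scored as total peak GFP intensity per well (488 nm excitation, 500-520 nm emission).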

[22] = Confirmation and Secondary Assay for Modulators of Hemoglobin Beta Chain Splicing at IVS2 705 locus (AID 930);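 note: HeLa cells stably expressing the EGFP-705 splicing reporter; GFP fluorescence per well restored by corrected splicing of the IVS2-705 intron in EGFP; % of control where 0% means no effect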
Outline: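 Splice-correction reporter: EGFP cDNA split by beta-globin intron 2 bearing the 705 mutation, stably in HeLa. Compound incubation 2 days, 37C; fluorescent objects 5-250 µm summed per well.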

[23] = qHTS Assay for Lipid Storage Modulators (AID 1519; calls by dose curve); conditions: Drosophila S3 cells, BODIPY lipid droplet/cell ratio, laser cytometry, cells loaded with oleic acid
Outline: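 Cells seeded at 5,000 per well were treated with compounds over a concentration series and loaded with oleic acid (400 uM, as added). Lipid droplet fluorescence (488 nm excitation, 500-530 nm channel) was read by laser-scanning cytometry and normalized to 20 uM Triacsin C.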

[24] = biological target: Ubiquitin carboxyl-terminal hydrolase 1 (Homo sapiens) (UniProt O94782); assay: Inhibitors of USP1/UAF1: Pilot qHTS (AID 504865);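 note: rhodamine fluorescence freed from ubiquitin-rhodamine substrate followed over time; top concentration of the series differs between compounds; % is set by controls: 0 for no effect and ±100 for the full control effect; nearly all actives have a fitted effect of over 35% in size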
Chain of Ubiquitin carboxyl-terminal hydrolase 1 (Homo sapiens) (O94782 whole entry, looked up): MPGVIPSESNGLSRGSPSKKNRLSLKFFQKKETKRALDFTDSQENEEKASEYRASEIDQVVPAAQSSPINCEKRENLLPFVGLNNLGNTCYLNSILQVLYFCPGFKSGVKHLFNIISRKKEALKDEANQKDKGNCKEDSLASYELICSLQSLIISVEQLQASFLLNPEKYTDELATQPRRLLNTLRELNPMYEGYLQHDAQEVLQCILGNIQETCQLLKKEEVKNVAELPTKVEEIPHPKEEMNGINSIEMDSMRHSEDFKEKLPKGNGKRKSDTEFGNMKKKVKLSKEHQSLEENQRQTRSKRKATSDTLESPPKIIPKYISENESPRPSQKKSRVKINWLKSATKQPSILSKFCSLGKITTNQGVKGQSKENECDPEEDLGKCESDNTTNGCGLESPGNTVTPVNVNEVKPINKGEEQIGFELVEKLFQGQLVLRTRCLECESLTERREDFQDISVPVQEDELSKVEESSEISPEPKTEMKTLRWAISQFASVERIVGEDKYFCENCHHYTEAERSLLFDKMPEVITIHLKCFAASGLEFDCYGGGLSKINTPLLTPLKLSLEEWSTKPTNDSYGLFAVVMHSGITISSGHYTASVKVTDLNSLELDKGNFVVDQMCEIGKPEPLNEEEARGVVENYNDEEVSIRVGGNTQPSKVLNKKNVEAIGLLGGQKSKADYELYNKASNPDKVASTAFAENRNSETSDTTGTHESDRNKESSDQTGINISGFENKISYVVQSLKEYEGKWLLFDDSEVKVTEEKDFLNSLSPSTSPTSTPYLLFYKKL
Outline: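 In 50mM HEPES pH 7.8 containing 0.5mM EDTA, 1mM TCEP, 0.1 mg/ml BSA and 0.01% Tween-20, 1nM USP1/UAF1 is exposed to compound for 15 min, then Ub-Rho (150nM final) is added and fluorescence is read over time.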

[25] = Primary qHTS for small molecule stabilizers of the endoplasmic reticulum resident proteome: Secreted ER Calcium Modulated Protein (SERCaMP) assay (AID 1508630); note: % is set by controls: 0 for no effect and ±100 for the full control effect
Outline: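 The SH-SY5Y reporter protocol was run at 3 concentrations up to 38.3 uM (primary) or 11 concentrations (follow-up): 16 h compound, 100 nM thapsigargin for 4 h, then extracellular luciferase luminescence.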

[26] = biological target: Calcium and integrin-binding protein 1 (Homo sapiens) (UniProt Q99828); assay: Primary qHTS for Identification of Calcium Integrin Binding Protein 1 (CIB1) Competitor (AID 1508620)
Chain of Calcium and integrin-binding protein 1 (Homo sapiens) (Q99828 whole entry, looked up): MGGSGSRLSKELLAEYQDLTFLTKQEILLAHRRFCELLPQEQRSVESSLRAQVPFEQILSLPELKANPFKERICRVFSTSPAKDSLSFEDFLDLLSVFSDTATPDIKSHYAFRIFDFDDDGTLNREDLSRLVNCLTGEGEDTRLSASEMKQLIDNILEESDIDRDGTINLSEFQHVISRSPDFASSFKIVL
Outline: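 Fluorescence polarization competition: CIB1-GST (1 uM final) preincubated with compound 15 min at room temperature, then FITC-labeled alphaIIb peptide (100 nM final) added for another 15 min. Polarization read at Ex 480/Em 540.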

[27] = qHTS to identify inhibitors of the type 1 interferon - major histocompatibility complex class I in skeletal muscle: primary screen against the NCATS Mechanism Interrogation Plate v5.0 (MIPE) Libary (AID 1347411);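 note: plate controls were vehicle for no effect and reference inhibitor for full effect; nearly all actives have a fitted effect of over 65% in size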
Outline: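 Seed engineered human myoblasts (HLA-B HiBit) in medium without dexamethasone containing 4 ng/ml IFN-beta; after 1 hr add compound titrations (top 46 uM final). Incubate 24 hrs at 37 C, lyse 10 min with HiBiT reagent, read luminescence.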

[28] = biological target: Tyrosine-protein kinase Yes (Homo sapiens) (UniProt P07947); assay: qHTS for small molecule inhibitors of Yes1 kinase: Primary Screen (AID 686947); note: potency is the fitted concentration of half-maximal effect; nearly all actives have a fitted effect of over 60% in size
Outline: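 ADP-Glo luminescence reports ADP formed by 4 nM Yes1 phosphorylating poly(E4Y) (0.3 mg/mL) with 0.1 mM ATP for 60 min at room temperature, following 20 min compound preincubation; normalised between DMSO wells with and without enzyme.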

[29] = qHTS for small molecule inhibitors of Yes1 kinase: Counter Assay (AID 686950);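 note: no kinase present so only ADP-Glo detection of a fixed ADP amount is tested; luminescence from ADP-Glo reporting ADP in a fixed ATP and ADP mixture; 0% = DMSO wells with ATP plus ADP and -100% = ATP-only wells without ADP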
Outline: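 Measuring interference with ADP-Glo, the assay ran 60 min at room temperature on an ATP/ADP mix lacking enzyme. Values were normalized to ATP-plus-ADP (maximum) and ATP-only (minimum) DMSO controls.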

[30] = measured here: PEO1 parental Z-AUC

For `COc1ccc2cc1Oc1ccc(cc1)CC1c3cc(c(OC)cc3CCN1C)Oc1c(OC)c(OC)c(OC)c3c1C(C2)N(C)CC3` (stereo unspecified), the Potency [1] was “inactive”, the Potency [2] was “inactive” and the Potency [3] was “inactive”. The Potency [4] was “inactive”.

With `Cc1ccc(OCCSc2ncccn2)c(Br)c1` the Potency [1] was “inactive”, the Potency [2] was “inactive” and the Potency [3] was “inactive”. For the same compound, the Potency [4] was “inactive”.

For `COC1(c2sc3c(N4CCOCC4)nc(-c4cnc(N)nc4)nc3c2C)COC1`, the Potency [1] was 0.184 µM (active), the Potency [2] was 209 nM (active) and the Potency [3] was 186 nM (active). The Potency [4] was “inactive”, the Potency [5] was “inactive” and the Z-AUC [6] was -1.69 (inactive). It also gave a Z-AUC [6, 30] of -1.58 and a Z-AUC ([6]; measured here: PEO4 Z-AUC) of -1.08.

In the case of `O=C1Cc2c([nH]c3ccc([N+](=O)[O-])cc23)-c2ccccc2N1`, the Potency [1] is reported as 1.78 µM (active), the Potency [2] is reported as 796 nM (active) and the Potency [3] is reported as 632 nM (active). The Potency [4] was “inactive”.

With `Nc1ccc(-c2cnc(N)c(-c3ccc(Cl)cc3)c2)cn1` the Potency [1] was “inactive”, the Potency [2] was 14600 nM (active) and the Potency [3] was 14600 nM (active). For the same compound, the activity [7] was -71.5%, the activity change, negative = inhibition [8] was -1.94% and the activity [9] was -33.1%. The activity [10] was -5.01%.

In the case of `c1csc(CNc2ncnc3ccc(-c4ccc5c(c4)OCO5)cc23)c1`, the Potency [11] is reported as > 11.4 µM (inactive), the Potency [12] is reported as 398 nM (active) and the activity change, negative = inhibition [13] is reported as 5.05% (inactive). The activity, negative = inhibition [14] was -12.1% (inactive), the Potency [15] was > 46 µM (inactive) and the Potency [16] was > 46 µM (inactive). For the same compound, the Potency [17] was “inactive”, the Potency [18] was “inactive” and the Potency [19] was 398 nM (active). For the same compound, the Potency [20] was 3.98 µM (active), the outcome [21] was “inactive” and the outcome [22] was “inactive”. The activity change, negative = inhibition ([23]; at 57.5 µM (top of the series)) was 9.51% (inactive), the max response ([23]; measured here: cell count channel max response) was 14.3% and the max response ([23]; measured here: lipid channel max response) was 25.9%. For the same compound, the Potency [24] was “inactive”, the Potency [1] was 11.6 µM (active) and the Potency [25] was “inactive”.

With `C=C(C)[C@@H]1CCC2=CC(=O)C[C@@H](C)[C@]2(C)C1` the Potency [1] was “inactive”, the Potency [2] was “inactive” and the Potency [3] was “inactive”. For the same compound, the Potency [4] was “inactive”.

For `Cc1ccc(NS(=O)(=O)c2cc3c(cc2F)NC(=O)CC3)cc1Cl`, the Potency [1] was “inactive”, the outcome [26] was “inactive” and the Potency [2] was “inactive”. For the same compound, the Potency [3] was “inactive” and the Potency [4] was “inactive”.

With `Cc1cc(/C=c2/sc3nc4ccccc4n3c2=O)c(C)n1-c1ccccc1` the Potency [1] was “inactive”, the Potency [27] was “inactive” and the Potency [4] was “inactive”. The Z-AUC [6] was 0.302 (inactive), the Z-AUC [6, 30] was 0.332 and the Z-AUC ([6]; measured here: PEO4 Z-AUC) was 0.429.

With `CN(c1ccc(NC(=O)Nc2ccc(OC(F)(F)F)cc2)cc1)c1ccnc(Nc2cccc(S(N)(=O)=O)c2)n1` the Potency [28] was 82.3 nM (active), the outcome [29] was “inactive” and the Potency [1] was 18.4 µM (active). The Potency [2] was 3660 nM (active), the Potency [3] was 1030 nM (active) and the Potency [4] was “inactive”.
